Sampled rows, rich in hits. Any-hit rate of the full collection: about 3%.
Tau fibril ThT: blocks human tau fibril formation measured by thioflavin T; P10636; recombinant tau K18 P301L, heparin-induced fibrillization, ThT fluorescence; Potency, µM (series often up to 57.4 µM), for the others: top-dose activity, negative = inhibition, usual class: inhibitors; hit rate 2.1% among 270,000; further: nearly all actives have a fitted effect of over 55% in size
Target sequence (P10636 561-689 P618L limits assumed): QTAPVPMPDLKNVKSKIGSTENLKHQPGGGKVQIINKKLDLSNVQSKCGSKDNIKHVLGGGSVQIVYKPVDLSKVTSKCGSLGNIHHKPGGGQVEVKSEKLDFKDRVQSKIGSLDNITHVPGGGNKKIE
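Aggregation was driven by heparin (20 uM final) acting on recombinant tau […] bearing P301L in 100 mM sodium acetate pH 7; fibrils were detected with Thioflavin T.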
TRb-SRC2 inh: inhibitors of human thyroid hormone receptor beta-SRC2 interaction; P10828; TRbeta-SRC2 peptide binding, fluorescence polarization; receptor liganded with 1 µM T3; Potency, µM (top dose mostly 106 µM), inactives show at the highest dose activity change, negative = inhibition, usual class: inhibitors; hit rate 0.065% among 280,000; AID 1469;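 further: plate controls were bound peptide for no effect and peptide without receptor for full effect; nearly all actives have a fitted effect of over 50% in size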
Target sequence (P10828 whole entry, looked up): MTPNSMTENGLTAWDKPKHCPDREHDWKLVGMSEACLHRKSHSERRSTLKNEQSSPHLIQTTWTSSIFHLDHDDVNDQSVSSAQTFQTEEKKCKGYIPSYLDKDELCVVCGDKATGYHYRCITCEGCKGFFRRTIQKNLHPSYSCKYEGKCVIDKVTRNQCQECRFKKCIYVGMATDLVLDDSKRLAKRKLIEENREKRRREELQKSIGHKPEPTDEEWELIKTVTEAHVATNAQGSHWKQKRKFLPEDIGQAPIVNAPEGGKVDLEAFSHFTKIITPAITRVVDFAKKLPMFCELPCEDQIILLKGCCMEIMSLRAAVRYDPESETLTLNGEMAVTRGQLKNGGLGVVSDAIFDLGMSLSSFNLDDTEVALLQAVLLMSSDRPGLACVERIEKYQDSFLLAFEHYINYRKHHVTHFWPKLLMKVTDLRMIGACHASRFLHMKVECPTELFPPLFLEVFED
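Decrease in fluorescence polarization of 20 nM Texas Red SRC2 coactivator peptide flagged inhibition of its binding to 0.6 uM TRb LBD; 1 uM T3 included, incubation 5 hr, ex 555/em 632 nm.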
TexasRed fluor: Texas Red fluorescence interference in TRb-SRC2 counter-screen; hit rate 0.29% among 280,000; AID 1479; Potency, µM (doses to about 106 µM), for inactives: at the highest dose fluorescence change, negative = quenching; TRb/SRC2 Texas Red total fluorescence interference; active means well fitted curve in either direction with a large enough effect; inconclusive means small, poorly fitted or top-dose-only effect
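Human TRb ligand-binding domain at 0.6 uM with 20 nM Texas Red SRC2 peptide in Tris buffer containing 1 uM T3 and 5% DMSO, incubated with compound 5 h at ambient temperature. Total fluorescence (555/632 nm) calculated as parallel + 2 × perpendicular.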
Tau fluor cs: counter-screen for tau fibril formation inhibitors. AID 1463. hit rate 0.93% among 280,000. Potency, µM (highest dose often 57.7 µM), for inactives: at the top dose activity change, negative = decrease. tau K18 P301L Alexa594 fluorescence, heparin fibrillization; further: nearly all actives have a fitted effect of over 55% in size
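Human tau K18 P301L (15 uM unlabeled, 0.24 uM Alexa 594-labeled) in 100 mM sodium acetate pH 7 with 20 uM heparin, 6 hr at 37 C. ThT 30 uM added, 1 hr ambient; Alexa 594 FP and total fluorescence read at 555/632 nm.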
Tau fibril FP: tau fibrillization inhibition (FP); K18 P301L tau heparin fibrillization, Alexa594 FP, 6 h; hit rate 0.39% among 280,000; Potency, µM (top dose mostly 57.7 µM), for the others: at the highest dose activity, negative = inhibition, actives largely listed as inhibitors; AID 1468; further: nearly all actives have a fitted effect of over 55% in size
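Quantitative HTS format: compounds meet 15 uM recombinant K18 P301L tau and Alexa 594-tau tracer in 100 mM sodium acetate pH 7; 20 uM heparin triggers fibrillization at 37 C over 6 hr; FP gives the signal.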
Active calls of the source: *; ? = inconclusive; nt = no result given; [ ] = another dose, or the depositor's remark. Unless noted, the call rests on the fitted dose curve; in most records, active means well fitted curve in the direction sought with a large enough effect; inconclusive means small, poorly fitted or top-dose-only effect, or another doubt; inactive means no such curve, though single readings can be large; an effect the other way counts as inactive or inconclusive. Unless noted, on the % scale 0 is the no-effect control and ±100 the full control effect; potency means the concentration at half of the fitted maximal effect.

SMILES	Tau fibril ThT	TRb-SRC2 inh	TexasRed fluor	Tau fluor cs	Tau fibril FP
O=C1C2=C(S[C@@H]3O[C@H](CO)[C@@H](O)[C@H](O)[C@H]3O2)C(=O)c2ccccc21	?	3%	-1%	-15%	?
O=c1/c(=C/c2ccccn2)sc2nc3ccccc3n12	?	-17%	-1%	-16%	?
CCCCNS(=O)(=O)c1ccc2nc(SCC(=O)Nc3cccc(F)c3)[nH]c2c1	-7%	0%	-3%	-29%	-13%
CCN(CC)S(=O)(=O)c1ccc(/C=C/C(=O)Nc2ccc(N3CCOCC3)cc2)cc1	16µM*	-3%	-4%	32µM*[quencher]	?
COC(=O)c1cccc(C(=O)OC)c1	nt	-6%[201 µM]	-5%[201 µM]	nt	nt
O=c1/c(=C\c2cc([N+](=O)[O-])cc([N+](=O)[O-])c2O)sc2nc3ccccc3n12	5µM*	16%	45µM*[quencher]	?	?
CCOc1ccc(C(=O)/C=C/c2cn(CC(O)CN3CCc4ccccc43)c3ccccc23)cc1 (stereo unspecified)	?	-8%	-4%	?	11%
CSc1nnc(C)c(/C=C/NOCc2ccc(Cl)cc2)n1	?	9%	5%	?	4%
COC(=O)C1=C(C(=O)OC)[C@@H]2N(C)c3ccc(OC)cc3[C@@]23C[C@@H](C(=O)OC)N(S(=O)(=O)c2ccc(C(F)(F)F)cc2)C3=N1	1%[11.5 µM]	4%[11.2 µM]	1%[11.2 µM]	-23%[11.6 µM]	1%[11.6 µM]
Cc1cc(NC(=S)NC(=O)/C=C/c2ccc(S(=O)(=O)N3CCOCC3)cc2)ccc1Br	?	-21%	0%	-16%	?
O=C(N/N=C/c1cc(Cl)cc([N+](=O)[O-])c1O)c1cc(-c2ccccn2)nc2ccccc12	8.9µM*	1%	5%	?	5%
CN(C)S(=O)(=O)c1cccc(NC(=S)N/N=C/c2cc(Br)ccc2O)c1	?	4%	-9%	7.9µM*[quencher]	?
CN=c1scc(-c2cccs2)n1/N=C/c1ccc(O)c(O)c1O	13µM*	2%	-15%	20µM*[quencher]	?
Cc1ccc(S(=O)(=O)N(C)C)cc1NC(=O)Nc1ccccc1F	-1%	2%	-4%	-6%	-2%
Cc1cccc(N=Cc2cc(Br)cc(Cl)c2O)c1	14µM*	-5%	0%	-9%	-14%
Cc1ccc(CS(=O)(=O)c2ncc(Cl)c(C(=O)Nc3nc4ccc(C)cc4s3)n2)cc1	22µM*	-2%	0%	?	-17%
Cc1cc(=O)n2[nH]c(C)c(-c3ccccc3)c2n1	-8%	-21%	-6%	-4%	0%
CC1=C(C#N)C2(O)C(=O)c3ccccc3C2(O)N1 (stereo unspecified)	-16%	11%	-2%	-1%	-7%
CC(C)Cn1cc(C(=O)NCc2cccs2)c2c3ccccc3n(C)c2c1=O	10µM*	4%	-5%	-27%	-5%
Cc1ccc(C)c(NC(=O)CSc2cn(CC(=O)N3CCCCC3)c3ccccc23)c1	-5%	-1%	-4%	-3%	-2%
CCC(Sc1nc(-c2ccccc2)[nH]c1S(=O)(=O)c1ccc(C)cc1)C(=O)O (stereo unspecified)	-7%	4%	4%	-8%	0%
CC(=O)Nc1ccc(-c2csc(NNC(=O)c3ccc(C)cc3)n2)cc1	11µM*	1%	-2%	?	?
Fc1c(F)c(F)c(N/N=C/c2c[nH]c3ccccc23)c(F)c1F	13µM*	-2%	-2%	7.1µM*[quencher]	?
Cc1ccccc1OCc1ccc(-c2nc(C#N)c(NCc3cccnc3)o2)o1	?	-4%	?	18µM*[quencher]	?
COc1ccc(NC(=O)c2cccs2)cn1	-13%	-4%	1%	-20%	-9%
SMILES	Tau fibril ThT	TRb-SRC2 inh	TexasRed fluor	Tau fluor cs	Tau fibril FP
N#CC1=C(N)Oc2n[nH]c(-c3cccs3)c2C1c1cccs1 (stereo unspecified)	28µM*	8%	-6%	?	-15%
Cc1cccc(Nc2nc(-c3ccncc3)cs2)c1	?	6%	-2%	?	?
CN(C)c1ccc(C(CNS(=O)(=O)c2ccc3ccccc3c2)c2c[nH]c3ccccc23)cc1 (stereo unspecified)	-7%	-3%	0%	8.9µM*[quencher]	7%
O=C(Nc1ccc(Cl)c(Cl)c1)Nc1ccccc1NS(=O)(=O)c1cccs1	?	11%	-2%	7.1µM*[quencher]	14µM*
O=C(NCc1ccc(F)cc1Cl)c1cc(=O)[nH]c2ccc(S(=O)(=O)N3CCCCC3)cc12	3%	1%	-2%	3%	0%
CCOC(=O)C1CCN(C(=O)C2CCN(S(=O)(=O)c3c(C)noc3/C=C/c3ccc(C)cc3)CC2)CC1	-20%	-8%	-2%	-8%	-1%
CC(C)=CCCC1(C)C=Cc2c(c(C)cc3c2[nH]c2ccccc23)O1 (stereo unspecified)	?	1%	0%	8.9µM*[quencher]	-10%
Cc1[nH]c(C(=O)N/N=C/c2ccc(C(=O)O)cc2)c(C)c1C(=O)N/N=C/c1ccc(C(=O)O)cc1	-8%	9%	3%	8%	5%
COc1cc(/C=N/N(C)c2ccccc2)cc(Cl)c1O	?	3%	-3%	14µM*[quencher]	?
Cc1[nH]c2ccccc2c1/C=N/NC(=O)c1cccs1	11µM*	-1%	-5%	18µM*[quencher]	10%
CCOC(=O)N1CCN(C(=O)c2oc3ccc(S(=O)(=O)N4CCCCC4)cc3c2C)CC1	-7%	-7%	-2%	-6%	-9%
Cc1ccc(NC(=O)CSc2nc3ccc(NC(=O)c4cccs4)cc3s2)c(C)c1	-10%	12%	?	?	18µM*
CCc1ccc(NC(=O)CSc2nc3ccsc3c(=O)n2C(C)CC)cc1 (stereo unspecified)	-3%	8%	3%	-18%	-14%
CCN=c1scc(C)n1/N=C/c1ccsc1	?	4%	-2%	-11%	4%
Cc1cc(C(=O)N/N=C/c2ccc([N+](=O)[O-])s2)n[nH]1	?	-5%	-6%	-21%	-9%
Cc1ccc(S(=O)(=O)c2cn(C)c3cc(N4CCCC(C)C4)c(F)cc3c2=O)c(C)c1 (stereo unspecified)	-7%	-2%	-20%	-9%	-11%
Cc1ccccc1NC(=O)Nc1ccc2nc(N3CCN(C)CC3)cc(C)c2c1	?	-2%	-3%	14µM*[quencher]	?
COC(=O)N/N=C/c1cn(Cc2ccccc2F)c2ccccc12	-17%	-7%	-3%	?	?

Source: PubChem
